Results reported in PubChem BioAssay AID1159580 (chemical genetic matrix, 2015).
Screen size: about 5,500 compounds; about 2,000 (36%) were called active. About 18% were inconclusive and are not listed. No stated cut-off is given here; in the data, active means normalized growth mostly below about 0.91 (no sharp cut-off); inconclusive means no clear call, values can overlap the other calls; inactive means mostly above about 0.92. This is one part of the list.

Experiment: chemical genetic growth profiling, strain panel (AID 1159580);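 further: tested at 20 µM; growth read once vehicle control cultures reached saturation at 30 °C; 1 = growth at the plate median or of vehicle wells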
Details: S. cerevisiae deletion strains, growth OD
[1] = locus YAL013W, strain DEP1, stronger effect = lower value
[2] = locus YGR229C, strain SMI1, stronger effect = lower value
[3] = locus YJR075W, strain HOC1, stronger effect = lower value
[4] = locus YMR307W, strain GAS1, stronger effect = lower value
[5] = locus YNL322C, strain KRE1, stronger effect = lower value
[6] = locus YPL055C, strain LGE1, stronger effect = lower value

Measured: normalized growth

COc1ccc(OC)c(S(=O)(=O)Nc2ccc(C#N)cc2)c1
inactive: [1] 0.978 | locus YBR229C, strain ROT2, stronger effect = lower value 1.01 | locus YDL101C, strain DUN1, stronger effect = lower value 1 | locus YDR150W, strain NUM1, stronger effect = lower value 0.998 | locus YEL061C, strain CIN8, stronger effect = lower value 1.02 | locus YGR078C, strain PAC10, stronger effect = lower value 1.02 | [2] 1 | locus YHR030C, strain SLT2, stronger effect = lower value 1.01 | locus YHR087W, strain rtc3, stronger effect = lower value 1.01 | locus YJL187C, strain SWE1, stronger effect = lower value 1 | locus YJR043C, strain POL32, stronger effect = lower value 0.989 | [3] 1.01 | locus YKL190W, strain CNB1, stronger effect = lower value 0.996 | locus YLR039C, strain RIC1, stronger effect = lower value 0.993 | locus YLR058C, strain SHM2 (second series), stronger effect = lower value 1 | locus YLR085C, strain ARP6, stronger effect = lower value 1.04 | locus YLR262C, strain YPT6, stronger effect = lower value 0.953 | locus YML094W, strain GIM5, stronger effect = lower value 1.03 | locus YMR219W, strain ESC1, stronger effect = lower value 1 | locus YMR263W, strain SAP30, stronger effect = lower value 0.997 | [4] 1.05 | locus YNL153C, strain GIM3, stronger effect = lower value 0.998 | locus YNL298W, strain CLA4 (second series), stronger effect = lower value 1 | [5] 0.993 | locus YNR030W, strain Alg12, stronger effect = lower value 1.02 | [6] 1.02 | locus YPL241C, strain CIN2, stronger effect = lower value 1.02 | locus YPR135W, strain CTF4, stronger effect = lower value 0.951

NNC(N)=O
inactive: [1] 1.03 | locus YAL040C, strain CLN3, stronger effect = lower value 1.01 | locus YCL061C, strain MRC1 (second series), stronger effect = lower value 1.01 | locus YDR363W, strain ESC2, stronger effect = lower value 1.02 | locus YER002W, strain NOP16, stronger effect = lower value 1.01 | [2] 1.03 | [3] 1.02 | [4] 0.998 | locus YNL175C, strain NOP13, stronger effect = lower value 1.01 | locus YNL197C, strain WHI3, stronger effect = lower value 1 | locus YNL224C, strain SQS1, stronger effect = lower value 1 | [5] 1.03 | locus YOR083W, strain WHI5 (second series), stronger effect = lower value 1 | [6] 1.05
